Assay results: ChEMBL document CHEMBL3988442, “University of Dundee, Small-Polar-MMV Screening Library” (2021)
Hit rate of the full screen: of about 48,000 compounds, about 13,000 (27%) showed an effect of 50% or more. The list shows a part of the results.

test system: Wolbachia pipientis; test: Anti-Wolbachia Cell-Based Screen; format: functional; parameters: scale not given: in the data most compounds retested in dose-response had high values; details: 5 µM

SMILES	Percent Effect [%]
CCN(CC1CCOC1)C(=O)Cn1nnn(-c2cccs2)c1=O (stereo not given)	-8.505
CN(C)CC1CSCCCN1C(=O)c1ccc(C(C)(C)C)cc1 (stereo not given)	10.83
CN1CCN(C(=O)c2cnn(-c3ccccc3Cl)c2)CC1	84.01
CCOc1ncnc2c1CCN(S(=O)(=O)CC)CC2	-16.86
CCN1CCOCC12CCN(c1nccs1)CC2.O=C(O)C(F)(F)F	-65.58
O=S1(=O)COCCN1Cc1ccc(F)c(F)c1	115.2
CC(NCc1cn(CCC(N)=O)c2ccccc12)c1nncn1C (stereo not given)	-5.557
CC[C@H]1N(Cc2ccco2)CCC[C@]12CCC(=O)N2C	102.2
O=C(O)C(F)(F)F.O=C(c1ccoc1)N1C[C@@H]2[C@@H](C1)OCC(=O)N2Cc1cccnc1	-4.595
CCOCC(=O)N1Cc2cnc(-c3ccccc3)nc2C1	12.32
COC(=O)c1sc(C(NC(=O)c2ccccc2)C2CC2)nc1C (stereo not given)	-18.8
CCSC(C)c1nc(-c2ccc(C)nn2)no1 (stereo not given)	3.709
c1ccc(Cc2noc(-c3ccc(NCC4CCCCO4)nc3)n2)cc1 (stereo not given)	127.1
Cc1nsc(NC2CCOC3(CCCC3)C2)n1 (stereo not given)	-8.543
COc1cc(C2C3=C(COC3=O)Nc3[nH]nc(C)c32)cc(Br)c1O (stereo not given)	6.444
O=C(CCNC(=O)c1ccoc1)Nc1cc(F)ccc1F	-1.29
CC(C)COc1ccccc1CN(C)C(=O)c1cc(=O)[nH]c(=O)[nH]1	-33.98
[O-][S+](CCN1CCc2[nH]nc(C(F)(F)F)c2C1)c1ccccc1 (stereo not given)	-3.726
CCn1c(CN2CCOC(Cn3cncn3)C2)nc2cc(F)ccc21 (stereo not given)	8.019
CC(C)OCC(=O)N1CCC(c2ncncc2-c2ccnc(N)c2)C1 (stereo not given)	123.4
CNc1nc(C(=O)NCc2cccnc2N(C)C)cs1	-18.64
CCN(C)c1ncnc2c1CCN(C(=O)[C@H]1CCCO1)CC2	4.637
COc1ccc(C)cc1NC(=O)c1c(C)cn(C)c1CC(=O)O	106.8
CN(C)c1ncc(-c2ccncc2)c(CCNC(=O)C2CC2)n1	144.3
CN1CCC(CNC(=O)c2ccc(O)nc2)c2ccccc21 (stereo not given)	-12.01
Cc1nc(CCN(C)C(=O)CCNC(=O)c2ccccc2F)no1	-9.414
O=C(O)[C@@H]1CN(Cc2nc3ncccn3n2)C[C@H]1c1cccc(F)c1	4.961
CC(=O)c1ccc(NC(=O)NCc2cccc(N(C)C)n2)cc1C	-13.49
O=C(C[S+]([O-])Cc1c(F)cccc1Cl)N1CCc2sccc2C1 (stereo not given)	13.7
c1cc(-c2cnc(C3CCNCC3)cn2)n[nH]1	125.1
